{
  "source": "paper PMC5540273",
  "about": "(PLoS ONE, 2017);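 note: KINOMEscan kinase panel screen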",
  "data": [
    {"test_system": "CDKL2", "details": "concentration: 1 μM, replicates: in singlicate; n = 1", "units": {"%Inh": "%"}, "values": [
      {"smiles": "CN1CCN(CCCNc2nccc(-c3c(-c4ccc(F)cc4)nn4cc(C(F)(F)F)ccc34)n2)CC1", "note": "[GW621581]", "%Inh": 21},
      {"smiles": "C[C@@H]1CC[C@@H](C(=O)Nc2ccccc2)CN1c1cc(-c2ccc3c(N)n[nH]c3c2)nc(N)n1", "note": "[GSK2286062]", "%Inh": 7},
      {"smiles": "Cl.Cl.NCC(NCc1ccc(-c2ccnc3[nH]ccc23)s1)c1ccccc1", "note": "(stereo not shown) [GSK1321565]", "%Inh": 13},
      {"smiles": "Nc1n[nH]c2cnc(-c3ccccc3)cc12", "note": "[SB-642124]", "%Inh": 58},
      {"smiles": "COc1cccc(NC(=O)NC2CCN(c3ccnc(Nc4cc(OC)c(OC)c(OC)c4)n3)C2)c1", "note": "(stereo not shown) [GSK1379763]", "%Inh": 52},
      {"smiles": "COc1cccc(C(=O)Nc2cccc(Oc3ccc4nc(NC(=O)C5CC5)cn4n3)c2)c1", "%Inh": 26},
      {"smiles": "c1ccc(-c2n[nH]cc2Nc2ccnc3ccccc23)nc1", "note": "[GW694077]", "%Inh": 31},
      {"smiles": "O=C(Nc1cccc(-c2nn3ccccc3c2-c2ccnc(Nc3cccc(C(F)(F)F)c3)n2)c1)c1c(F)cccc1F", "note": "[GSK292658]", "%Inh": 24},
      {"smiles": "CSc1cccc2c(-c3ccncn3)c(-c3ccc(F)cc3)nn12", "note": "[GW514786]", "%Inh": 31},
      {"smiles": "COc1ccc(CNC(=O)NC2CCN(c3ccnc(Nc4ccc(F)cc4)n3)CC2)cc1", "note": "[GSK1379788]", "%Inh": 22},
      {"smiles": "COCCOCCOc1cc2ncc3c4ccc(C#N)cc4[nH]c3c2cc1OC", "%Inh": 7},
      {"smiles": "FC(F)(F)c1ccc(/C=C/c2cncnc2Nc2ccc3[nH]c(Cc4ccccc4)nc3c2)cc1", "note": "[GW709199]", "%Inh": 38},
      {"smiles": "COc1cc(Nc2nccc(N3CCC(NC(=O)Nc4cccc(C(C)=O)c4)C3)n2)cc(OC)c1OC", "note": "(stereo not shown) [GSK1379753]", "%Inh": 46},
      {"smiles": "O=C(O)C(F)(F)F.O=C(O)C(F)(F)F.O=c1[nH]ccc2nc(N[C@@H]3CCCNC3)nc(Nc3ccc(S(=O)(=O)N4CCOCC4)cc3)c12", "note": "[GSK2177277]", "%Inh": 45},
      {"smiles": "Cc1ccc(C(=O)N2CC[C@@H](O)C2)cc1-n1c(C)cc(OCc2ccc(F)cc2F)c(Br)c1=O", "%Inh": 0},
      {"smiles": "Cl.c1ccc(-c2ccc3c(Nc4ccc5[nH]ccc5c4)ccnc3c2)nc1", "note": "[GW440138]", "%Inh": 7},
      {"smiles": "CCCCc1nn2ncccc2c1-c1ccnc(Nc2ccc(N3CCN(C)CC3)cc2)n1", "note": "[GW684941]", "%Inh": 99.3},
      {"smiles": "COc1ccc(Nc2nccc(NCCNC(=O)c3cc4ccccc4s3)n2)cc1", "note": "[GSK1379896]", "%Inh": 23},
      {"smiles": "COc1ccc(Nc2nccc(N3CCC(NC(=O)Nc4cccc(OC)c4)C3)n2)cc1", "note": "(stereo not shown) [GSK1379742]", "%Inh": 49},
      {"smiles": "O=C(Nc1ccccc1F)NC1CCN(c2ccnc(Nc3ccc(F)cc3)n2)CC1", "note": "[GSK1379800]", "%Inh": 17},
      {"smiles": "Cn1cc(-c2ccc3c(c2)CCN3C(=O)Cc2cccc(F)c2)c2c(N)ncnc21", "note": "[GSK2603358]", "%Inh": 43},
      {"smiles": "CCc1ccc(-c2ccc3c(c2)-c2c(cnn2C)S(=O)(=O)N3C)cc1", "%Inh": 0},
      {"smiles": "COc1cc(Nc2nccc(-c3c(-c4cccc(NC(=O)c5c(F)cccc5F)c4)nn4ccccc34)n2)cc(OC)c1OC", "note": "[GSK323521]", "%Inh": 0},
      {"smiles": "O=C(Nc1cccc(Oc2ccc3nc(NC(=O)C4CC4)cn3n2)c1)c1ccccc1C(F)(F)F", "%Inh": 26},
      {"smiles": "O=c1[nH]cc(-c2ccc(N3CCOCC3)cc2)c2sc(-c3cn[nH]c3)cc12", "note": "[GSK2276055]", "%Inh": 0},
      {"smiles": "Cc1cccc(Nc2nc(N[C@H]3CCNC3)ncc2C(N)=O)c1.Cl", "note": "[GSK2197149]", "%Inh": 7},
      {"smiles": "Nc1ncc(-c2cccnc2)c2scc(-c3ccc4c(c3)CCN4C(=O)Cc3ccccc3)c12", "note": "[GSK683281]", "%Inh": 29},
      {"smiles": "Cl.Cl.NCC(C(=O)Nc1cc(Br)c(-c2ccnc3[nH]ccc23)s1)c1ccccc1", "note": "(stereo not shown) [GSK1269851]", "%Inh": 51},
      {"smiles": "Fc1ccc(-c2ncn(C3CCNCC3)c2-c2ccnc(Oc3ccc(-c4ccccc4)cc3)n2)cc1", "note": "[SB-245391]", "%Inh": 0},
      {"smiles": "Cl.c1ccc(-c2ccc3c(Nc4ccc5[nH]ncc5c4)ccnc3c2)nc1", "note": "[GW440137]", "%Inh": 40},
      {"smiles": "Cl.NC(=O)c1cccc(Nc2nccc(Nc3ccc(Oc4c(Cl)cccc4Cl)c(Cl)c3)n2)c1", "note": "[GW659009]", "%Inh": 15},
      {"smiles": "O=C(Nc1cccc(-c2nn3ncccc3c2-c2ccnc(Nc3ccccc3)n2)c1)c1c(F)cccc1F", "note": "[GSK198271]", "%Inh": 30},
      {"smiles": "COC(=O)Nc1nc2ccc(Oc3ccc(NC(=O)Nc4cc(C(F)(F)F)ccc4F)cc3)cc2n1C.Cl", "note": "[GW692089]", "%Inh": 40},
      {"smiles": "Oc1cc(Nc2ccnc3cc(I)ccc23)ccc1F", "note": "[GW552771]", "%Inh": 30},
      {"smiles": "CC(C)c1nc(-c2cccc(NS(=O)(=O)c3c(F)cccc3F)c2F)c(-c2ccnc(Nc3ccc(N4CCOCC4)nc3)n2)s1", "note": "[GSK2008607]", "%Inh": 99.3},
      {"smiles": "CCn1c(-c2nonc2N)nc2c(C#CC(C)(C)O)nc(OC[C@H](N)c3ccccc3)cc21", "note": "[GSK943949]", "%Inh": 0},
      {"smiles": "CC(C)(C)c1ccc2nccc(Nc3cccc(O)c3)c2c1", "note": "[GW856795]", "%Inh": 0}
    ]}
  ]
}
